TWEAK-Fn14 inh – TWEAK-Fn14 signaling inhibition; TWEAK-stimulated Fn14 reporter cells, luciferase luminescence, 8 h; inhibition, % at 10 µM; 2% of 360,000 active; in the data active = inhibition above about 50%
Peg3 prom inh-1 – reduces Peg3 promoter-driven luciferase expression in HeLa; HeLa PEG-Prom luciferase reporter, luminescence, overnight; inhibition, % at 20 µM; 1.7% of 360,000 active; AID 588405;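 active = inhibition of at least 50% at 20 µM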
HIF-2a inh – HIF-2a inhibition | 786-0 RCC cells HIF-2a reporter, luciferase luminescence, overnight | inhibition, % at 18.8 µM | 0.72% of 360,000 active | AID 624352;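 active = inhibition of the luminescence signal of 40% or more relative to plate controls, in a single-dose primary screen at 18.75 µM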
TROY signal inh – TROY signaling inhibition; inhibition, % at 10 µM; 0.98% of 360,000 active; Q293 LMP1-TROYcd NF-kB luciferase reporter, 4 h;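 active = compounds whose plate-normalised and pattern-corrected inhibition of the luciferase reporter signal at the single screening dose is 50% or more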
CF NFkB block – cystic fibrosis NF-kB activation inhibition | inhibition, % at 5 µM | AID 588850 | KKLEB NF-kB-GFP reporter, PAF-induced, GFP fluorescence overnight | 0.86% of 360,000 active;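 active = at least 50% inhibition at 5 µM, scaled per plate between neutral and stimulator controls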;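 also: PAF is a Pseudomonas aeruginosa culture filtrate used as stimulus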
KKLEB cytotox – CF airway cell cytotoxicity counter-screen. activity change (cytotoxicity), % at 5 µM. 0.36% of 360,000 active. KKLEB CF airway cells viability, ATPlite luminescence, overnight; stronger effect = lower value; cells stimulated with P. aeruginosa culture filtrate. AID 602141;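 active = corrected activity change at or below -50% at 5 µM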
Peg3 prom inh-2 – Peg3 promoter inhibition confirmation; shares compounds with Peg3 prom inh-1; HeLa PEG-Prom luciferase reporter, luminescence, overnight; inhibition, % at 20 µM; 84% of 1,300 active; AID 602417;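 active = at 20 µM dose, 40% or more inhibition averaged across four replicates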
Numbers stand for hits. In the library only some 4% were active in any assay of this set; here they are far more common.

How did CC(=O)c1ccc(Nc2cc(C)nc3ccc(C)cc23)cc1 do in these assays?
TWEAK-Fn14 inh: inactive; Peg3 prom inh-1: 81.6; HIF-2a inh: inactive; TROY signal inh: inactive; CF NFkB block: inactive; KKLEB cytotox: inactive; Peg3 prom inh-2: 87.3

What do the screens show for `O=C(CCCCCNC(=O)N1CCn2c1nc1ccccc12)NCc1ccc(F)cc1`?
TWEAK-Fn14 inh: inactive; Peg3 prom inh-1: inactive; HIF-2a inh: inactive; TROY signal inh: inactive; CF NFkB block: inactive; KKLEB cytotox: inactive

How did COc1cccc(CC(=O)OC(C)C(=O)Nc2ccc(N3CCOCC3)cc2)c1 (centres undefined) do in these assays?
TWEAK-Fn14 inh: inactive; Peg3 prom inh-1: inactive; HIF-2a inh: inactive; TROY signal inh: inactive; CF NFkB block: inactive; KKLEB cytotox: inactive

Results for Cc1ccc(NC(=O)CN(C)C(=O)c2cc(S(=O)(=O)N(C)C)ccc2N2CCCC2)cc1 ?
TWEAK-Fn14 inh: inactive; Peg3 prom inh-1: inactive; HIF-2a inh: inactive; TROY signal inh: inactive; CF NFkB block: inactive; KKLEB cytotox: inactive

How did CCCCC(=O)NC(c1ccc(N(CC)CC)cc1)c1ccc2cccnc2c1O (centres undefined) do in these assays?
TWEAK-Fn14 inh: inactive; Peg3 prom inh-1: 59.2; HIF-2a inh: inactive; TROY signal inh: inactive; CF NFkB block: inactive; KKLEB cytotox: inactive; Peg3 prom inh-2: 69.8

Results for CCOc1cccc(-c2c(C(=O)N/N=C(\C)c3ccccn3)nnn2-c2nonc2N)c1 ?
TWEAK-Fn14 inh: inactive; Peg3 prom inh-1: 74.2; HIF-2a inh: inactive; TROY signal inh: inactive; CF NFkB block: inactive; KKLEB cytotox: inactive; Peg3 prom inh-2: 63.9

How did C/C(=N\NC(=O)c1nnn(-c2nonc2N)c1CN1CCc2ccccc21)c1ccccc1O do in these assays?
TWEAK-Fn14 inh: inactive; Peg3 prom inh-1: 55.3; HIF-2a inh: inactive; TROY signal inh: inactive; CF NFkB block: inactive; KKLEB cytotox: inactive; Peg3 prom inh-2: 66.5

How did Cc1ccc(C(C)C)c(OCC(=O)NN2C(=O)c3ccccc3C2=O)c1 do in these assays?
TWEAK-Fn14 inh: inactive; Peg3 prom inh-1: inactive; HIF-2a inh: inactive; TROY signal inh: inactive; CF NFkB block: inactive; KKLEB cytotox: inactive

How did Cn1c(SCC(=O)N/N=C/c2cc([N+](=O)[O-])ccc2O)nnc1-c1ccccc1 do in these assays?
TWEAK-Fn14 inh: inactive; Peg3 prom inh-1: inactive; HIF-2a inh: inactive; TROY signal inh: inactive; CF NFkB block: inactive; KKLEB cytotox: inactive

What do the screens show for `CCCCC(=O)NC(c1ccc(N(C)C)cc1)c1ccc2cccnc2c1O` (centres undefined)?
TWEAK-Fn14 inh: inactive; Peg3 prom inh-1: inactive; HIF-2a inh: inactive; TROY signal inh: inactive; CF NFkB block: inactive; KKLEB cytotox: inactive

What do the screens show for `COC(=O)c1c(C)[nH]c(C(=O)OCC(=O)c2c(N)n(CC(C)C)c(=O)n(C)c2=O)c1C`?
TWEAK-Fn14 inh: inactive; Peg3 prom inh-1: inactive; HIF-2a inh: inactive; TROY signal inh: inactive; CF NFkB block: inactive; KKLEB cytotox: inactive

Results for CCOC(=O)c1sc(Nc2ccccc2Cl)nc1C ?
TWEAK-Fn14 inh: inactive; Peg3 prom inh-1: inactive; HIF-2a inh: inactive; TROY signal inh: inactive; CF NFkB block: inactive; KKLEB cytotox: inactive

How did Oc1ccc(C[C@@H](CN2CCCC2CN2C(=S)NC[C@@H]2Cc2ccccc2)N2C[C@H](Cc3ccccc3)N(CC3CCCCC3)C2=S)cc1 (some centres undefined) do in these assays?
TWEAK-Fn14 inh: inactive; HIF-2a inh: inactive; TROY signal inh: inactive

How did Cc1cccc(-n2c(SCC(=O)N3CCCC3)nc3n[nH]c(C)c3c2=N)c1 do in these assays?
TWEAK-Fn14 inh: inactive; Peg3 prom inh-1: inactive; HIF-2a inh: inactive; TROY signal inh: inactive; CF NFkB block: inactive; KKLEB cytotox: inactive

Results for CCCN(CCC)CCCNC(=O)c1cc2cc3ccc(OC)cc3nc2o1 ?
TWEAK-Fn14 inh: inactive; Peg3 prom inh-1: inactive; HIF-2a inh: inactive; TROY signal inh: inactive; CF NFkB block: inactive; KKLEB cytotox: inactive

How did CCC(=O)NC(c1ccc(OC)c(OC)c1)c1cc(Cl)c2cccnc2c1O (centres undefined) do in these assays?
TWEAK-Fn14 inh: inactive; Peg3 prom inh-1: 55.3; HIF-2a inh: inactive; TROY signal inh: inactive; CF NFkB block: inactive; KKLEB cytotox: inactive; Peg3 prom inh-2: 62.8

How did Cc1cccc(NC(=O)COC(=O)c2cccs2)c1C do in these assays?
TWEAK-Fn14 inh: inactive; Peg3 prom inh-1: inactive; HIF-2a inh: inactive; TROY signal inh: inactive; CF NFkB block: inactive; KKLEB cytotox: inactive

Results for Cc1nc(-c2ccc(NC(=O)c3ccco3)cc2)cs1 ?
TWEAK-Fn14 inh: 96.6; Peg3 prom inh-1: 82.5; HIF-2a inh: 63.8; TROY signal inh: 50.4; CF NFkB block: inactive; KKLEB cytotox: -53.5; Peg3 prom inh-2: 66.6

What do the screens show for `Cc1ccc(NC(=O)c2nc[nH]c2C(=O)NCCCCNC(=O)c2[nH]cnc2C(=O)Nc2ccc(C)cc2)cc1`?
TWEAK-Fn14 inh: inactive; Peg3 prom inh-1: 74.3; HIF-2a inh: inactive; TROY signal inh: inactive; CF NFkB block: 85.5; KKLEB cytotox: -82.7; Peg3 prom inh-2: 43.4

What do the screens show for `O=C(Cn1cnc2ccccc2c1=O)c1ccccc1`?
TWEAK-Fn14 inh: inactive; Peg3 prom inh-1: inactive; HIF-2a inh: inactive; TROY signal inh: inactive; CF NFkB block: inactive; KKLEB cytotox: inactive

Results for COc1ccc(C(=O)Nc2nnc(-c3ccco3)s2)cc1 ?
TWEAK-Fn14 inh: 84.7; Peg3 prom inh-1: 63.2; HIF-2a inh: inactive; TROY signal inh: inactive; CF NFkB block: inactive; KKLEB cytotox: inactive; Peg3 prom inh-2: inactive

Results for C[C@H](O)[C@@H]1C(=O)N2CCc3c([nH]c4ccccc34)[C@@H]2C[C@@H]1N(C)S(=O)(=O)c1ccccc1 ?
TWEAK-Fn14 inh: inactive; Peg3 prom inh-1: inactive; HIF-2a inh: inactive; TROY signal inh: inactive; CF NFkB block: inactive; KKLEB cytotox: inactive

Results for CCCCC(=O)NC(c1ccc(Cl)cc1)c1ccc2cccnc2c1O (centres undefined) ?
TWEAK-Fn14 inh: inactive; Peg3 prom inh-1: 61.8; HIF-2a inh: inactive; TROY signal inh: inactive; CF NFkB block: inactive; KKLEB cytotox: inactive; Peg3 prom inh-2: 68.5

How did COc1cc2nc(SCC(=O)NCc3ccco3)n(Cc3ccc(Cl)cc3)c(=O)c2cc1OC do in these assays?
TWEAK-Fn14 inh: inactive; Peg3 prom inh-1: 50.9; HIF-2a inh: inactive; TROY signal inh: inactive; CF NFkB block: inactive; KKLEB cytotox: inactive; Peg3 prom inh-2: inactive

How did COc1ccc2nc(Nc3nc(CSc4nnnn4-c4ccccc4)cc(=O)[nH]3)nc(C)c2c1 do in these assays?
TWEAK-Fn14 inh: 56.6; Peg3 prom inh-1: 73.7; HIF-2a inh: inactive; TROY signal inh: inactive; CF NFkB block: inactive; KKLEB cytotox: inactive; Peg3 prom inh-2: 43.5

How did CCCC(=O)NC(c1cccc([N+](=O)[O-])c1)c1ccc2cccnc2c1O (centres undefined) do in these assays?
TWEAK-Fn14 inh: inactive; Peg3 prom inh-1: 57.8; HIF-2a inh: inactive; TROY signal inh: inactive; CF NFkB block: inactive; KKLEB cytotox: inactive; Peg3 prom inh-2: 66.3
